Consider ten compounds from PubChem BioAssay AID1347432 (National Center for Advancing Translational Sciences (NCATS), 2020).

The structures appear in SMILES notation. The source made the active and inactive calls. A call without a number means that no potency is given here. Calls follow the shape of the dose curve; as a rule, active = well fitted curve in the direction sought with a large enough effect; inactive = no such curve, though single readings can be large or run the other way.

The test has as its target Uracil-DNA glycosylase (Escherichia coli (strain K12)) (UniProt P12295). The test is described as follows: Confirmatory (Round 2) qHTS assay for inhibitors of Activation Induced Cytidine Deaminase (AID): UDG counterscreen signal. The following applies: FRET fluorescence, 4 h; series mostly up to 78.4 µM. The text has this:
Assay Provider (PI) Patricia Gearhart Ph.D. National Institute on Aging National Institute of Health (NIH), Bethesda, MD Assay Provider (PI) Rahul Kohli Ph.D. Perelman School of Medicine University of Pennsylvania, Philadelphia, PA Activation-Induced Deaminase (AID) is a cytosine deaminase which converts cytosine into uracil within stretches of ssDNA. The presence of uracil in DNA initiates a cascade of mutagenic DNA repair to introduce point mutations and DNA double strand breaks. Specific targeting of AID to the immunoglobulin heavy chain loci (Igh) promotes mutagenesis in the antibody variable region for somatic hypermutation (SHM) or switch regions leading to class switch recombination (CSR). However, AID also plays a role in accumulating unnecessary mutations across the genome. Mis-targeting of AID results in the initiation of tumor development and leads to greater drug resistance among cancer cells when continually expressed. To identify an AID inhibitor, a small molecule library will be screened in collaboration with NCATS core facility at NIH. To confirm biological function, inhibitors will be examined in an in vitro murine B-cell activation assay and subsequent secondary validation screens. Top molecules will be further screened to identify inhibitory efficacy against a wild type primary splenocytes assay. Using these approaches, we hope to identify a small molecule with great efficacy and low toxicity for use as a molecular probe to further characterize AID's intricacies, or even as a therapeutic. A FRET based analysis of cytosine deamination, was developed to identify potential inhibitors of AID catalytic activity. This screen has two signal output, Read 1 evaluates the AID inhibition response. The second readout (Read 2) evaluates UDG response and is uses as a counterscreen to exclude false positive inhibitors. Inhibition in AID and inactivity in the UDG signal is the desired outcome for this assay.
PROTOCOL TABLE SEQUENCE No. (e.g., 1, 2, 3, etc.); PARAMETER (e.g., Cells, Incubation, Reagent, etc.); VALUE; DESCRIPTION 1a; Reagent; 3 uL; [4/3x] 1 uM AID/2.67 U/mL UDG 1b; Reagent; 3 uL; 2 U/mL UDG 1c; Reagent; 3 uL; 1 uM AID 2a; Compound; 46 nL; Follow-up plates (0.64 uM - 10 mM) 2b; Control; 46 nL; ATA ([…] - 10 mM) 3; Time; 10 min; incubation at room temperature 4; Reagents; 1 uL; [4x] 250 nM DJC20 / 250 nM DJC23 [Substrate] 5; Time; 4 hr; incubation at room temperature 6; Reagent; 4 uL; [2x] 250 mM NaOH 7; Time; 15 sec; centrifuge at 1000 rpm 8; Time; 30 min; incubation at room temperature 9a; Detection; fluorescence (Read 1: AID); EnVision (PerkinElmer) plate reader, 540 excitation and 590 emission filters 9b; Detection; fluorescence (Read 2: UDG); EnVision (PerkinElmer) plate reader, 560 excitation and 665 emission filters NOTES (numbers refer to sequence above) 1a; Reagents were dispensed in a medium-binding black solid-bottom Greiner plates (789176F) using a BioRptr liquid dispenser. Dispense 3 uL of [4/3x] 1 uM AID (provided by Kohli lab) and [4/3x] 2 U/mL UDG (NEB M0280L) into columns 1, 2, 5 to 48. 1b; Dispense 3 uL of [4/3x] 2 U/mL UDG into column 3. 1c; Dispense 3 uL of [4/3x] 1 uM AID into column 4. 2a; Compound (7-points [uM]: 0.64; 3.2; 16; 80; 400; 2,000; 10,000; […]) double pin-transferred (Dip Factor = 2) using the Kalypsys (Wako USA) pintool equipped with a 1536 pinhead for a final concentration range of 7.32 nM - 114 uM. 2b; 10 mM Aurintricarboxylic Acid (Sigma A1895) (ATA, 8-point, n = 2, 1:2.5 dilution in column 2) double pin-transferred (Dip Factor = 2) using the Kalypsys (Wako USA) pintool equipped with a 1536 pinhead for a [final] range of 186 nM - 114 uM. 3; Room temperature incubation. 4; Dispense 1 uL of substrate mixture from the Kohli lab [4x] […] DJC20 and [4x] 250 nM DJC23 into columns 1 to 48 . 5; Room temperature incubation. 6; Dispense 4 uL of substrate mixture [2x] 250 mM NaOH into columns 1 to 48. 7; Centrifugation step to remove bubbles. […]
On the technique in general: In qHTS, concentration-response curves come from the screen itself.
In the case of `CC(C)c1ccc2c(c1)c(SC(C)(C)C)c(CC(C)(C)C(=O)O)n2Cc1ccc(Cl)cc1`, the Potency result is “inactive”. The result for `O=c1cc2nc(-c3ccccc3)nc(SCCOCCOc3ccccc3)n2[nH]1` reads “inactive”; that for `COc1ccccc1OCCSc1nc(-c2ccc(C(C)(C)C)cc2)nc2cc(=O)[nH]n12`, “inactive”; that for `O=c1cc2nc(-c3ccccc3)nc(SCCCn3ccnc3)n2[nH]1`, “inactive”. For `O=C(O)C1=CC(=C(c2ccc(O)c(C(=O)O)c2)c2ccc(O)c(C(=O)O)c2)C=CC1=O` the value was 31.6 µM (active); for `O=c1cc2nc(-c3ccccc3)nc(SCCCc3ccncc3)n2[nH]1`, “inactive”. Regarding `Cc1noc(C)c1CCSc1nc(-c2ccccc2)nc2cc(=O)[nH]n12`, the Potency entry is “inactive”. In the case of `Cn1ccnc1CCSc1nc(-c2ccccc2)nc2cc(=O)[nH]n12`, the Potency entry was “inactive”.

Regarding `O=c1cc2nc(-c3ccccc3)nc(SCCN3CCC(F)(F)CC3)n2[nH]1`, the Potency entry was “inactive”. Take `CN1CCN(CCCSc2nc(-c3ccccc3)nc3cc(=O)[nH]n23)CC1`: the Potency result was “inactive”.
